Compound activity: PubChem BioAssay, National Center for Advancing Translational Sciences (NCATS)
Compounds with a hit are over-represented: about 2.3% of the library has one in this group of screens.
Nrf2 ARE act – Nrf2 pathway activation; AREc32 ARE-luciferase reporter (MCF7-derived line), luminescence, 24 h; Potency, µM (titrated, usually from 46.1 µM), for the others: top-dose activation, most hits filed as activators; hit rate 0.31% among 410,000; further: potency means the concentration at half of the fitted maximal effect; % of control where 0% means no effect; nearly all actives have a fitted effect of over 65% in size
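AREc32 cells carrying an ARE-driven firefly luciferase reporter were seeded at 1000 cells/well in OPTI-MEM with 5% FBS, then exposed to compound for 24 hr at 37 deg C. Luminescence was read with Steady-Glo after 30 min at RT.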
Nrf2 inh – Nrf2 pathway inhibition. Potency, µM (doses to about 46 µM), for the others: top-dose activity change, negative = inhibition, most hits filed as inhibitors. AID 504444. hit rate 2.1% among 360,000. A549 ARE-Fluc reporter, luciferase luminescence, 18-24 h; further: potency means the concentration at half of the fitted maximal effect; on the % scale 0 is the no-effect control and ±100 the full control effect; nearly all actives have a fitted effect of over 60% in size
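A549 ARE_Fluc cells (5000/well, 5% FBS OPTI-MEM) pre-incubated 2 h, then treated with compounds 18-24 h at 37C/5% CO2 in concentration-response. CellTiter-Fluor viability read first; BugLite luciferase luminescence after 15 min at room temperature gives Nrf2 activity.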
IL-2 act – IL-2 activation | IL-2 activation reporter assay, cell-based qHTS; stimulated with anti-CD3/CD4/CD28 beads; in transgenic mouse T cells | activation, % (series mostly up to about 46 µM) | hit rate 0.065% among 360,000 | AID 652025; in the data active means activation above about 50%; inconclusive means mostly about 30% to 49%; further: 0% is about no effect
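Unstimulated transgenic mouse T cells; 60-min compound exposure; bead-based TCR/CD4/CD28 stimulation; 18 h culture, 37 degrees C; dual fluorescence (EGFP, DsRed) plate cytometry.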
A549 viability – counter-screen for Nrf2 inhibitors: cytotoxicity in A549 cells; hit rate 0.16% among 390,000; A549 ARE-Fluc cells, CellTiter-Fluor viability, 18-24 h; Potency, µM (doses to about 46 µM), without a hit: at the top dose activity change, negative = cytotoxicity, actives largely listed as inhibitors; further: potency means the concentration at half of the fitted maximal effect; on the % scale 0 is the no-effect control and ±100 the full control effect
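A549 ARE_Fluc cells in 5% FBS OPTI-MEM were exposed to compounds in concentration-response for 18-24 h at 37 deg C. Viability was read by CellTiter-Fluor fluorescence (Ex 405/Em 525) after 30 min, before the luciferase read.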
* = called active by the depositor; u = inconclusive; x = not tested or not shown; ! = not active in a repeat. Unless noted, the call rests on the fitted dose curve; in most records, active means well fitted curve in the direction sought with a large enough effect; inconclusive means small, poorly fitted or top-dose-only effect, or another doubt; inactive means no such curve, though single readings can be large; an effect the other way counts as inactive or inconclusive.

SMILES	Nrf2 ARE act	Nrf2 inh	IL-2 act	A549 viability
Cc1ccc2c(CC(=O)Nc3ccc(S(=O)(=O)N4CCCC(C)C4)cc3)coc2c1 (stereo not given)	1%	21µM*	x	-8%
Cc1nc(C)c(-c2csc(Nc3ccc(N)cc3)n2)s1	22%	21µM*	-1	-20%
CC(=O)N1CCc2cc(S(=O)(=O)NCCC(=O)N3CCc4ccccc4C3)ccc21	0%	13µM*	-1	-16%
Cc1ccc(N2CCN(S(=O)(=O)c3c(C)[nH]c(=O)[nH]c3=O)CC2C)cc1 (stereo not given)	0%	x	x	12%
COc1ccccc1NC(=S)NC(=O)/C=C/c1ccco1	6%	10%	1	11%
Oc1c(CN2CCCCC2)cc(COCc2ccccc2)c2cccnc12	8%	u	0	u
Cc1ccc(CCS(=O)(=O)c2ccc(C(C)(C)C)cc2)cn1	-1%	8.2µM*	-1	-4%
CN(C)c1ccc(C(=O)N/N=C/c2cc(Br)cc(Br)c2O)cc1	-1%	13µM*	1	-12%
O=c1c2sc3ccccc3c2n(Cc2ccccc2)c(=O)n1CCc1ccccc1	0%	18%	x	9%
Cc1nnsc1S(=O)c1ccc(Cl)cc1 (stereo not given)	u	-26%	1	12%
O=C(c1ccc(Cl)c(Cl)c1)N1CCC(=O)N(C(COCc2cccc(C(F)(F)F)c2)Cc2ccccc2)CC1 (stereo not given)	-4%	21µM*	-1	u
CCc1ccc(NC(=O)CSc2nc(-c3ccccc3)no2)cc1	13%	-5%	x	-11%
COc1cc(OC)c(NC(=O)c2csc3c2CCC(C)C3)cc1Cl (stereo not given)	0%	10%	x	4%
COc1ccccc1NC(=O)Cn1c(=O)c(CNc2ccccc2)cc2cc(OC)c(OC)cc21	-1%	-1%	x	7%
COc1ccc(C(=O)C[n+]2cc(-c3ccc(OC)cc3)n3c2CCCC3)cc1	3%	8.2µM*	0	-9%
COc1ccc(S(=O)(=O)Nc2cccc(C(C)=O)c2)cc1Br	5%	u	-1	2%
Cc1ccnc(NC(=O)c2ccc(Cl)c(S(=O)(=O)N3CCCC3)c2)c1	0%	u	-4	-2%
Cc1ccc(NC(=O)COc2coc(CN3CCc4ccccc4C3)cc2=O)c(C)c1	0%	-1%	-1	1%
Cc1ccc(CC2S/C(=N/N=C/c3ccco3)NC2=O)cc1 (stereo not given)	4.5µM*	1%	0	12%
Cc1ccc(N2CCN(S(=O)(=O)c3ccc(Cl)s3)CC2C)cc1 (stereo not given)	0%	13µM*	-1	-4%
COc1ccc(-c2csc(NC(=O)C3CCCCN3S(=O)(=O)c3ccccc3)n2)cc1 (stereo not given)	3%	23µM*	-1	-30%
CNc1ccc(Br)cc(C(=O)/C=C/c2cccc(Cl)c2Cl)c1=O	7.9µM*	0%	15	-1%
CCOc1ccccc1CNC(=O)CCCn1nc(C)c2sc3ccccc3c2c1=O	0%	u	x	1%
Cc1[nH]nc2nc(SCC(=O)NC3CCCCC3)n(-c3ccc(Br)cc3)c(=N)c12	0%	18µM*	-2	u
C=C(C)CSc1nc2c(c(=O)[nH]c(=O)n2C)n1Cc1ccccc1	2%	5.8µM*	-4	6%
SMILES	Nrf2 ARE act	Nrf2 inh	IL-2 act	A549 viability
CCOc1ccccc1OCCCC(=O)Nc1ccc(Cl)c(S(=O)(=O)N2CCOCC2)c1	4%	16µM*	0	-12%
CC(=O)Nc1ccc(Nc2nc(-c3sc(NC(C)=O)nc3C)cs2)cc1	-1%	-25%	-1	-9%
Cn1c(/C=C/c2ccccc2)nc2ccccc2c1=O	11µM*	u	-5	1%
COc1cccc(-c2nc(SC(C(C)=O)C(=O)N(C)C)c3c(=O)n(C)c(=O)n(C)c3n2)c1 (stereo not given)	0%	x	x	2%
O=C(COC(=O)c1ccccc1C(=O)c1ccc(Cl)c([N+](=O)[O-])c1)NC1CCCCCC1	-2%	21µM*	-3	u
Cn1c(COc2ccccc2)nnc1SCc1nc2ccccc2[nH]1	4%	u	2	0%
CC(C)N(C(=O)COC(=O)c1ccccc1C(=O)c1ccc(Cl)c([N+](=O)[O-])c1)C(C)C	2.2µM*	u	-6	-28%
CCn1c(COc2ccc(C)cc2)nnc1SCc1nc2ccccc2[nH]1	3%	18µM*	-1	-27%
COc1ccc(-n2c(-c3ccc(F)cc3)cn3c4c(=O)n(C)c(=O)n(C)c4nc23)cc1	0%	7%	x	-6%
COc1cc2c(cc1NC(=O)c1ccccc1F)CCCC2	3.2µM*	u	-1	5%
COc1ccccc1NS(=O)(=O)c1cccc(NC(=O)c2sc3ccccc3c2Cl)c1	0%	9.2µM*	0	-23%
CC(C)NC(=S)N/N=C/c1c[nH]c2ccccc12	9%	20%	2	-3%
COc1ccc(C2c3c(nc(Cc4ccccc4)[nH]c3=O)Oc3ccc4ccccc4c32)cc1OC (stereo not given)	x	u	x	-6%
Clc1ccc(OCc2nnc(SCc3nc4ccccc4[nH]3)n2Cc2ccco2)cc1	3%	18µM*	-3	u
CC1=C(C(=O)OC2CCCCCC2)C(c2c(Cl)cccc2Cl)CC(=O)N1 (stereo not given)	-3%	21µM*	x	-10%
COc1cc(F)c(S(=O)(=O)N2CCCN(S(=O)(=O)c3cccc(NC(C)=O)c3)CC2)c(F)c1	x	16µM*	x	-9%
CCCCCCn1c(N2CCN(c3ccccc3)CC2)nc2c1c(=O)n(C)c(=O)n2C	-1%	23µM*	-1	u
O=C(NCCC1=CCCCC1)c1ccc(Cl)c(S(=O)(=O)N2CCOCC2)c1	3%	u	-3	6%
COc1ccccc1CNC(=O)c1ccc2c(c1)CCN2S(=O)(=O)c1ccc(Cl)cc1	-1%	-18%	x	14%
O=S(=O)(c1ccccc1F)N1CCN(CCc2ccccc2)CC1	4%	18µM*	-4	-4%
Cc1c(=O)n(OCc2ccccc2)c2ccccc2[n+]1[O-]	u	x	3	-5%
O=C1OC(=O)c2cc([N+](=O)[O-])ccc21	0%	-10%	0	-7%
CC(C)c1ccc(NS(=O)(=O)c2ccc3[nH]cc(C(=O)N4CCCC4)c(=O)c3c2)cc1	-1%	11%	x	0%
C=CCOc1ccc(CN(C)C(=O)CNC(=O)c2ccc(-c3ccccc3)cc2)cc1	2%	16µM*	-1	-21%
COc1ccc(OC2CCN(S(=O)(=O)c3ccccc3)CC2)cc1	0%	-13%	-1	3%
c1ccc(-c2nnc(N3CCN(c4ccccn4)CC3)c3ccccc23)cc1	-2%	18µM*	-5	u
Cn1c2cc(S(C)=O)sc2c2cnn(Cc3cccc(O)c3)c(=O)c21 (stereo not given)	x	0%	x	19%
O=S(=O)(c1ccc2c(c1)OCCO2)N1CCN(S(=O)(=O)c2ccccc2OC(F)(F)F)CC1	x	-5%	x	0%
O=c1c2ccccc2nc(-c2ccc(Cl)cc2)n1CCCCOc1ccc(F)cc1	6%	2%	x	10%
